Screening data as filed in PubChem BioAssay.
PLK1 PBD inh: qHTS for Inhibitors of PLK1-PDB (polo-like kinase 1 - polo-box domain): Primary Screen; Plk1 PBD binding of FITC phosphopeptide, fluorescence polarization; hit rate 2.8% among 360,000; Potency, µM, for the others: max response, negative = inhibition, most hits filed as inhibitors; also: potency is read from the fitted curve at half-maximal effect; series mostly up to about 57 µM; % is scaled to controls: 0 for no effect and ±100 for the full control effect; nearly all actives have a fitted effect of over 65% in size
12-LOX inh: Primary qHTS assay for inhibitors of human arachidonate 12S-lipoxygenase (ALOX12): Round 2; Polyunsaturated fatty acid lipoxygenase ALOX12 (Homo sapiens), P18054; purified 12hLO, xylenol orange hydroperoxide absorbance; Potency, µM (top dose mostly 108 µM), without a hit: at the top dose activity change, negative = inhibition, hits mostly inhibitors; hit rate 1.1% among 580,000; AID 1671190, 2021; also: potency is read from the fitted curve at half-maximal effect; % is scaled to controls: 0 for no effect and ±100 for the full control effect
Target sequence (P18054 whole entry, looked up): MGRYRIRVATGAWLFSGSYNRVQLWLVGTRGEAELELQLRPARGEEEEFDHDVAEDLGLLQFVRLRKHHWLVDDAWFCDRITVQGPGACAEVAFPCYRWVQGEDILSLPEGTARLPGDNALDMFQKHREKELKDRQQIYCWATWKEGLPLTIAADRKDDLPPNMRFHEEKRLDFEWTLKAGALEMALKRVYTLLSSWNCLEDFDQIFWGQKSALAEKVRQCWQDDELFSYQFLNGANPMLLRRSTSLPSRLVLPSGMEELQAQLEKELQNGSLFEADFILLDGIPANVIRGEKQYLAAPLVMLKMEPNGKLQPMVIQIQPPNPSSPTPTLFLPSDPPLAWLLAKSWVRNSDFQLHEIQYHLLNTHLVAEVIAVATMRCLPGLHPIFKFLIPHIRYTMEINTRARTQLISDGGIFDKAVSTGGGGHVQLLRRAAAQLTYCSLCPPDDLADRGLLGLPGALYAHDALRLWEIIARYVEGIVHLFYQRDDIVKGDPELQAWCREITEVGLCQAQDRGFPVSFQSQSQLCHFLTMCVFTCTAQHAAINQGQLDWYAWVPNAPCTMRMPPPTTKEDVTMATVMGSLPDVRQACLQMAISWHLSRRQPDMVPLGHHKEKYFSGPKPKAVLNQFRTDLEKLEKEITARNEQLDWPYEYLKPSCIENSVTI
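Purified human 12hLO at 150 nM in 25 mM Hepes, 0.01% Triton X-100, pH 7.0, preincubated 15 min at room temperature with compound. Reaction started with 40 uM arachidonic acid, 30 min at room temperature. Hydroperoxide measured by Fe-xylenol orange, 573/405 nm absorbance ratio.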
Sfp PPTase inh: qHTS Assay for Inhibitors of Bacillus subtilis Sfp phosphopantetheinyl transferase (PPTase) | AID 1490, 2009 | hit rate 3.5% among 310,000 | 4'-phosphopantetheinyl transferase ffp (Bacillus subtilis), Q9F4F7 | Potency, µM, for inactives: largest response in the series, negative = inhibition, usual class: inhibitors | Biochemical Sfp PPTase activity, qHTS;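 also: the enzyme is Sfp with the accession as filed and its product quenches rhodamine fluorescence; potency is read from the fitted curve at half-maximal effect; 0% = enzyme reaction without inhibitor and -100% = no enzyme wells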
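With Hepes-Na pH 7.6 buffer containing 10 mM MgCl2, Sfp (15 nM) modified BHQ-2-YbbR (12.5 uM) using rhodamine-CoA (5 uM). Two reads 30 minutes apart at 525/598 nm yielded each well's rate.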
VDR inh: Inhibitors of the vitamin D receptor (VDR): qHTS | Vitamin D3 receptor (Homo sapiens), P11473 | VDR-SRC2-3 peptide fluorescence polarization, 2 h | Potency, µM, for inactives: max response, negative = inhibition, usual class: inhibitors | hit rate 0.93% among 400,000 | AID 504847, 2011; also: potency is read from the fitted curve at half-maximal effect; % is scaled to controls: 0 for no effect and ±100 for the full control effect
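Two reagent solutions held at 4 deg C in the dark were dispensed, compounds pinned at 23 nl, and the mixture incubated 2 h at room temperature. Read-out: fluorescence polarization of VDR–SRC2-3 peptide binding.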
USP1 UbRho: Inhibitors of USP1/UAF1: Hit Validation in Primary Assay | shares compounds with VDR inh | Ub-Rhodamine cleavage, fluorescence kinetic read | Potency, µM (highest dose often 56.8 µM), inactives show at the top dose activity change, negative = inhibition, usual class: inhibitors | hit rate 50% among 50 | AID 540327, 2011
VDR inh confirm: qHTS for Inhibitors of the vitamin D receptor (VDR): Hit Validation in Primary Screen | VDR-coactivator inhibition assay, qHTS confirmation | shares compounds with VDR inh | Potency, µM, most hits filed as inhibitors | hit rate 89% among 840; also: potency is read from the fitted curve at half-maximal effect
VDR FP: qHTS for Inhibitors of the vitamin D receptor (VDR): Hit Validation using a Fluorescein Assay; shares compounds with VDR inh; VDR-coactivator binding, fluorescein fluorescence polarization; Potency, µM (titrated, usually from 57.1 µM), for the others: top-dose activity change, negative = inhibition, hits mostly inhibitors; hit rate 48% among 840; AID 602200, 2012; also: potency is read from the fitted curve at half-maximal effect
VDR bla reporter: qHTS for Inhibitors of the vitamin D receptor (VDR): Hit Validation using a Beta-Lactamase Assay | shares compounds with VDR inh | Potency, µM (titrated, usually from 46.1 µM), for inactives: at the top dose activity change, negative = inhibition, actives largely listed as inhibitors | VDR beta-lactamase reporter cells, FRET ratio; cells co-treated with VDR agonist LG190178 | hit rate 23% among 840; also: potency is read from the fitted curve at half-maximal effect; % is scaled to controls: 0 for no effect and ±100 for the full control effect
VDR cytotox: qHTS for Inhibitors of the vitamin D receptor (VDR): Hit Validation using a Cytotoxicity Assay; shares compounds with VDR inh; cytotoxicity counter-screen, cell viability, qHTS; Potency, µM (top dose mostly 48.3 µM), for inactives: at the top dose activity change, negative = cytotoxicity, usual class: cytotoxic; hit rate 18% among 840;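 also: potency is read from the fitted curve at half-maximal effect; plate controls were DMSO for no effect and high-concentration cycloheximide for full effect; nearly all actives have a fitted effect of over 75% in size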
Starred values were filed as active, the others as inactive; ? = inconclusive; . = no result given; ! = not confirmed by another sample; [ ] = remark or other dose. Hits are enriched below; roughly 4.2% of the tested compounds scored in any of these assays. Calls follow the shape of the dose curve; as a rule, active = well fitted curve in the direction sought with a large enough effect; inconclusive = small, poorly fitted or top-dose-only effect, or another doubt; inactive = no such curve, though single readings can be large; an effect the other way counts as inactive or inconclusive.

SMILES | PLK1 PBD inh | 12-LOX inh | Sfp PPTase inh | VDR inh | VDR inh confirm | VDR FP | VDR bla reporter | VDR cytotox | others
CC(C)CCC[C@@H](C)[C@@H]1CC[C@H]2C3=CC=C4CC(O)CC[C@]4(C)[C@H]3CC[C@@]21C (stereo not given in full) | . | ? | ? | 28µM* | ? | -3% | ? | ?
CC1(C)C(=O)NC2=C1C(=O)C(=O)c1ccccc12 | . | ? | 50µM*! | 45µM* | . | . | . | . | USP1 UbRho=0.83µM*
O=C1ON=C(c2ccccc2)/C1=C/c1ccc(O)cc1 | 1.7µM* | 45µM* | 50µM* | 35µM* | 11* | ? | ? | ?
COC(=O)c1cc(-c2c(C)oc3cc(OC(C)C)ccc3c2=O)c(C)o1 | -3% | -28% | -14% | -9% | . | . | . | .
COc1ccc(CC(=O)Nc2nc(C)cs2)cc1S(=O)(=O)N1CCOCC1 | -2% | -51% | . | 6% | . | . | . | .
Nc1cc(S(=O)(=O)N2CCOCC2)ccc1N1CCCCC1 | 3µM* | ? | . | 25µM* | 6* | ? | 30% | 6%
COc1ccc(C2CC(O)(c3ccccc3)Oc3cc(OC)ccc32)cc1 (stereo not given) | -10% | 158% | ? | -6% | . | . | . | .
CC(C)(C)c1ccc(-n2nc(C#N)c(Cl)cc2=O)cc1 | ? | -3% | -16% | ? | 7.9* | 8.9µM* | 2.6µM* | ?
COc1cc2c3cc1OCc1c(O)c(OC)cc4c1C(Cc1ccc(cc1)Oc1cc(ccc1O)CC3N(C)CC2)N(C)CC4 (stereo not given) | . | . | 9% | 10% | . | . | . | .
O=C1/C(=C/c2cccc([N+](=O)[O-])c2)CCc2ccccc21 | -15% | -6% | 0% | ? | 13* | 25µM* | ? | ?
O=C(NCCc1nnc2ccc(NCCCN3CCOCC3)nn12)c1ccccc1 | -3% | ? | 0% | -18% | . | . | . | .
Cc1ccc(/C=C/C(=O)c2nc3ccccc3[nH]2)cc1 | -2% | 0% | 23% | ? | ? | ? | ? | -14%
CC(C)NC(=O)N[C@H]1CCN2C(=O)c3cc(-c4ccc(F)cc4F)ccc3NC(=O)[C@H]12 | . | 3%[176 µM] | . | . | . | . | . | .
CCCc1nnc(NC(=O)c2nc(S(=O)(=O)Cc3cccc(C)c3)ncc2Cl)s1 | -17% | -7% | -25% | 14µM* | 6* | ? | 12µM* | 16µM*
CCCc1c(OCCCOc2ccc(OCC(=O)O)cc2)ccc(CC=O)c1O | . | 0% | -11% | 35µM* | . | . | . | . | USP1 UbRho=59µM*
CS(=O)(=O)c1sc(C#N)c2c1C(=O)CC(c1ccccc1)C2 (stereo not given) | 5.3µM* | 41% | ? | 14µM* | 8.4* | ? | 15µM* | 3.7µM*
O=S(=O)(NCCc1ccccc1)c1cccc(S(=O)(=O)N2CCOCC2)c1 | 1% | 0% | 19% | 10% | . | . | . | .
CCN(CC)C(=O)c1ccc(C2CCCN2C(=O)c2ccc(OC)o2)s1 (stereo not given) | . | 5% | . | . | . | . | . | .
CCOC(=O)C1=C(Cc2ccc(F)cc2)C(=O)c2ccccc2C1=O | 9.5µM* | ? | 8.9µM* | 4.5µM* | 5.3* | ? | -9% | -18%
N#CC(C#N)=NNc1ccc(S(=O)(=O)N2CCCCC2)cc1 | -24% | ? | 15% | 8.9µM* | 6.7* | 3.2µM* | -8% | ?
Cc1cc(C(=O)NNC(=S)NC(C)C)cs1 | . | 6% | . | . | . | . | . | .
CCOC(=O)CSC1=NC(=O)/C(=C\c2ccc(OC(C)=O)cc2)S1 | 2.1µM* | ? | ? | 20µM* | 13* | ? | ? | ?
N#Cc1c(Nc2ccccc2)s[nH]c1=O | -29% | ? | 20µM* | ? | 7.5* | 8% | 10% | -16%
CC(=O)Nc1ccc(S(=O)(=O)N2CCC(C(=O)NCCc3ccc(Cl)cc3)CC2)cc1 | 6% | 0% | 18% | 8% | . | . | . | .
COc1ccc(N=C2CCCN2CC(N)=O)cc1 | -10% | -2% | 24% | -20% | . | . | . | .
SMILES | PLK1 PBD inh | 12-LOX inh | Sfp PPTase inh | VDR inh | VDR inh confirm | VDR FP | VDR bla reporter | VDR cytotox | others
O=C1C2C3C=CC(CC3)C2C(=O)N1c1ccc(Br)cc1[N+](=O)[O-] (stereo not given) | -7% | -18% | 17% | 10% | . | . | . | .
COC(=O)CSc1nnc(C2COc3ccccc3O2)n1-c1ccccc1 (stereo not given) | -2% | -21% | 12% | 8% | . | . | . | .
Cc1nc(-c2ccc(C(=O)N3CCOCC3)cc2)cs1 | -2% | 0% | 2% | 5% | . | . | . | .
CC1(OC(=O)C2CCCC2)C(=O)C=C2C=C(c3ccsc3)N(CCc3c[nH]c4ccccc34)C=C2C1=O (stereo not given) | -19% | . | -13% | ? | ? | ? | 10% | 34%
O=C(/C=C/c1cccnc1)c1ccc([N+](=O)[O-])cc1 | -20% | -26% | ? | ? | 7.9* | 8.9µM* | ? | ?
CC(C(=O)N(C)Cc1cccc(F)c1)N1CCN(S(=O)(=O)c2ccc3c(c2)OCCCO3)CC1 (stereo not given) | -10% | ? | . | -7% | . | . | . | .
O=C(NCc1ccc(Cl)c(Cl)c1)c1cc(C2CCCCN2C(=O)C2CCCCC2)on1 (stereo not given) | -4% | ? | . | . | . | . | . | .
Cc1cc(S(=O)(=O)c2ccc([N+](=O)[O-])cn2)ccc1Br | ? | 124% | . | ? | 2.2* | 2.5µM* | 7.3µM* | ?
CS(=O)(=O)c1ncc(Cl)c(C(=O)Nc2ccc(OC(F)F)cc2)n1 | 24µM* | -15% | ? | 10µM* | 8.4* | 8.9µM* | ? | 13µM*
O=C(CCS(=O)(=O)c1nc(-c2cccs2)cc(C(F)(F)F)n1)Nc1ccc(F)c(Cl)c1 | . | 3% | . | 22µM* | 3.2* | 3.5µM* | ? | ?
CCN1C(=O)C2CCCCN2c2ccc(C(=O)NCCOC)cc21 (stereo not given) | -13% | 0% | 3% | -10% | . | . | . | .
Cc1cccc(/C=C/C(=O)c2cc(Br)ccc(=O)c2O)c1 | 21µM* | ? | 14µM* | 16µM* | 3.8* | 58% | ? | ?
Cc1ccc(C(=O)c2c(C)oc3c2C(=O)C(=O)c2ccccc2-3)cc1 | ? | . | 50µM* | 3.5µM* | 1.5* | 4µM* | ? | 5.6µM*
